From PubChem BioAssay AID1159580 (chemical genetic matrix, 2015)
Several values for one entry are separate records, joined by “and”; a condition that tells them apart may be missing. Equal entries are not always repeated. Among all 5,500 compounds or so, about 2,000 (36%) were called active. Not shown: some 18% with an inconclusive outcome. No stated cut-off is given here; in the data, active means normalized growth mostly below about 0.91 (no sharp cut-off); inconclusive means no clear call, values can overlap the other calls; inactive means mostly above about 0.92. The list shows a part of the results.

Assay: chemical genetic growth profiling, strain panel (AID 1159580);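 further: tested at 20 µM; growth read once vehicle control cultures reached saturation at 30 °C; 1 = growth at the plate median or of vehicle wells; lower values mean less growth of the strain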
Conditions: S. cerevisiae deletion strains, growth OD

Measured: normalized growth

CC(C)=CCCC1(C)C=Cc2c(O)c3c(c(CC=C(C)C)c2O1)OC12C(=CC4CC1C(C)(C)OC2(C/C=C(/C)C(=O)O)C4O)C3=O (configuration not stated)
inactive: locus YBR021W, strain FUR4, active compounds read low 1.02 | locus YBR229C, strain ROT2, active compounds read low 0.947 | locus YCL029C, strain bik1, active compounds read low 0.946 | locus YDL035C, strain GPR1, active compounds read low 0.953 | locus YDL074C, strain BRE1, active compounds read low 1.03 | locus YDL101C, strain DUN1, active compounds read low 0.944 | locus YDL134C, strain PPH21, active compounds read low 0.949 | locus YDL185W, strain tfp1, active compounds read low 0.955 | locus YDL192W, strain arf1, active compounds read low 0.945 | locus YDR101C, strain arx1, active compounds read low 0.929 | locus YDR162C, strain NBP2, active compounds read low 0.862 | locus YDR318W, strain mcm21, active compounds read low 0.931 | locus YDR388W, active compounds read low 0.942 | locus YER110C, active compounds read low 0.952 | locus YER155C, strain BEM2, active compounds read low 1.01 | locus YER167W, strain BCK2, active compounds read low 0.995 | locus YGL078C, strain dbp3, active compounds read low 0.967 | locus YGL248W, strain PDE1, active compounds read low 0.946 | locus YGR078C, strain PAC10, active compounds read low 1.01 | locus YGR135W, strain pre9, active compounds read low 1 | locus YGR252W, strain gcn5, active compounds read low 1.06 | locus YHR030C, strain SLT2, active compounds read low 0.983 and 0.976 | locus YHR079C, strain IRE1 (second series), active compounds read low 0.944 | locus YHR079C, strain IRE1, active compounds read low 0.971 | locus YHR094C, strain hxt1, active compounds read low 0.958 | locus YHR129C, strain ARP1, active compounds read low 0.955 | locus YHR200W, strain rpn10, active compounds read low 0.938 | locus YIL066C, strain RNR3, active compounds read low 0.924 | locus YIL073C, strain SPO22, active compounds read low 1.06 | locus YIL125W, strain kgd1, active compounds read low 0.936 | locus YIR030C, strain dcg1, active compounds read low 0.966 | locus YJL095W, strain BCK1, active compounds read low 0.938 and 0.988 | locus YJL134W, strain LCB3, active compounds read low 0.976 | locus YJL168C, strain set2, active compounds read low 0.99 | locus YJL187C, strain SWE1 (second series), active compounds read low 0.929 | locus YJR043C, strain POL32, active compounds read low 0.963 | locus YJR066W, strain TOR1, active compounds read low 0.949 | locus YKL009W, strain mrt4, active compounds read low 0.953 | locus YKL068W, active compounds read low 0.98 | locus YKL085W, strain MDH1 (second series), active compounds read low 0.962 | locus YKL085W, strain MDH1, active compounds read low 0.962 | locus YLR039C, strain RIC1, active compounds read low 0.883 | locus YLR058C, strain SHM2, active compounds read low 0.931 | locus YLR102C, strain apc9, active compounds read low 0.966 | locus YLR113W, strain HOG1, active compounds read low 0.911 | locus YLR330W, strain CHS5, active compounds read low 0.991 | locus YLR371W, strain rom2, active compounds read low 0.964 | locus YML016C, strain PPZ1, active compounds read low 0.963 | locus YML032C, strain rad52, active compounds read low 0.945 | locus YML124C, strain tub3, active compounds read low 0.952 | locus YMR078C, strain ctf18, active compounds read low 0.967 | locus YMR223W, strain ubp8, active compounds read low 0.956 | locus YMR263W, strain SAP30, active compounds read low 0.971 | locus YMR307W, strain GAS1, active compounds read low 1.03 | locus YNL067W, strain RPL9B, active compounds read low 0.985 | locus YNL128W, strain TEP1, active compounds read low 0.921 | locus YNL183C, strain NPR1, active compounds read low 0.917 | locus YNL233W, strain BNI4, active compounds read low 1.02 | locus YNL250W, strain rad50, active compounds read low 0.951 | locus YNL271C, strain bni1, active compounds read low 0.947 | locus YNL298W, strain CLA4, active compounds read low 0.955 | locus YNL322C, strain KRE1, active compounds read low 0.986 | locus YNR052C, strain pop2, active compounds read low 0.961 | locus YOL012C, strain htz1 0.366 | locus YOL147C, strain pex11, active compounds read low 0.97 | locus YOR061W, strain CKA2, active compounds read low 0.924 | locus YOR069W, strain VPS5, active compounds read low 0.979 | locus YOR136W, strain idh2, active compounds read low 0.962 | locus YOR144C, strain elg1, active compounds read low 0.966 | locus YOR231W, strain MKK1, active compounds read low 0.942 | locus YOR316C, strain cot1, active compounds read low 0.956 | locus YPL055C, strain LGE1, active compounds read low 0.949 | locus YPL241C, strain CIN2, active compounds read low 0.98 | locus YPL256C, strain CLN2, active compounds read low 0.955 | locus YPR119W, strain clb2, active compounds read low 0.966 | locus YPR141C, strain kar3, active compounds read low 0.954 | locus YPR167C, strain met16, active compounds read low 0.984 | strain wtn01, active compounds read low 0.911
active: locus YDR502C, strain sam2, active compounds read low 0.917 | locus YGL086W, strain mad1, active compounds read low 0.925 | locus YKR001C, strain vps1, active compounds read low 0.849 | locus YLR268W, strain sec22, active compounds read low 0.883 | locus YLR418C, strain cdc73, active compounds read low 0.787 | locus YNL307C, strain MCK1, active compounds read low 0.72 | locus YOR184W, strain ser1, active compounds read low 0.803 | locus YPR163C, strain tif3, active compounds read low 0.909

CC1OC(=O)C(C(C)C)NC(=O)C(C(C)C)OC(=O)C(C(C)C)NC(=O)C(C)OC(=O)C(C(C)C)NC(=O)C(C(C)C)OC(=O)C(C(C)C)NC(=O)C(C)OC(=O)C(C(C)C)NC(=O)C(C(C)C)OC(=O)C(C(C)C)NC1=O (configuration not stated)
active: locus YAL021C, strain ccr4, active compounds read low 0.202 | locus YAL026C, strain drs2, active compounds read low 0.544 | locus YAL030W, strain snc1, active compounds read low 0.326 | locus YBL061C, strain skt5, active compounds read low 0.229 | locus YBR009C, strain hhf1, active compounds read low 0.223 | locus YBR023C, strain chs3, active compounds read low 0.23 | locus YBR171W, strain sec66, active compounds read low 0.54 | locus YBR231C, strain swc5, active compounds read low 0.286 | locus YBR279W, strain paf1, active compounds read low 0.544 | locus YCL011C, strain gbp2, active compounds read low 0.28 | locus YCL016C, strain dcc1, active compounds read low 0.238 | locus YCL069W, strain vba3, active compounds read low 0.51 | locus YCR088W, strain abp1, active compounds read low 0.51 | locus YDL005C, strain med2, active compounds read low 0.332 | locus YDL040C, strain nat1, active compounds read low 0.468 | locus YDR001C, strain nth1, active compounds read low 0.615 | locus YDR069C, strain doa4, active compounds read low 0.383 | locus YDR137W, strain rgp1, active compounds read low 0.144 | locus YDR159W, strain sac3, active compounds read low 0.318 | locus YDR195W, strain ref2 0.336 | locus YDR297W, strain sur2, active compounds read low 0.404 | locus YDR334W, strain swr1, active compounds read low 0.494 | locus YDR335W, strain msn5, active compounds read low 0.697 | locus YDR392W, strain spt3, active compounds read low 0.148 | locus YEL003W, strain gim4, active compounds read low 0.357 | locus YEL037C, strain rad23, active compounds read low 0.673 | locus YEL061C, strain CIN8 (second series), active compounds read low 0.448 | locus YER015W, strain faa2, active compounds read low 0.205 | locus YER016W, strain bim1, active compounds read low 0.259 | locus YER111C, strain swi4, active compounds read low 0.639 | locus YER155C, strain BEM2 (second series), active compounds read low 0.6 | locus YFR010W, strain ubp6, active compounds read low 0.535 | locus YGL167C, strain pmr1, active compounds read low 0.166 | locus YGL173C, strain kem1, active compounds read low 0.157 | locus YGL227W, strain vid30, active compounds read low 0.599 | locus YGL240W, strain doc1, active compounds read low 0.112 | locus YGL253W, strain hxk2, active compounds read low 0.243 | locus YHR013C, strain ard1, active compounds read low 0.159 | locus YHR027C, strain rpn1, active compounds read low 0.331 | locus YHR142W, strain chs7, active compounds read low 0.342 | locus YJL092W, strain hpr5, active compounds read low 0.556 | locus YJL095W, strain BCK1 (second series), active compounds read low 0.266 | locus YJL115W, strain asf1, active compounds read low 0.79 | locus YJL129C, strain trk1, active compounds read low 0.251 | locus YJL154C, strain vps35, active compounds read low 0.688 | locus YJL164C, strain tpk1, active compounds read low 0.267 | locus YJL166W, strain qcr8, active compounds read low 0.115 | locus YJL187C, strain SWE1, active compounds read low 0.343 | locus YKL160W, strain elf1, active compounds read low 0.278 | locus YKR026C, strain gcn3, active compounds read low 0.65 | locus YKR091W, strain srl3, active compounds read low 0.476 | locus YLL001W, strain dnm1, active compounds read low 0.499 | locus YLL026W, active compounds read low 0.301 | locus YLL041C, strain sdh2, active compounds read low 0.368 | locus YLR027C, strain aat2, active compounds read low 0.27 | locus YLR221C, strain rsa3, active compounds read low 0.326 | locus YLR258W, strain gsy2, active compounds read low 0.349 | locus YLR262C, strain YPT6 (second series), active compounds read low 0.132 | locus YLR320W, strain mms22, active compounds read low 0.18 | locus YLR342W, strain FKS1, active compounds read low 0.115 | locus YLR370C, strain arc18, active compounds read low 0.395 | locus YLR384C, strain iki3, active compounds read low 0.464 | locus YML120C, strain ndi1, active compounds read low 0.389 | locus YMR058W, strain fet3, active compounds read low 0.486 | locus YMR125W, strain sto1, active compounds read low 0.835 | locus YMR129W, active compounds read low 0.411 | locus YMR205C, strain PFK2, active compounds read low 0.278 | locus YMR231W, strain pep5, active compounds read low 0.193 | locus YNL071W, strain lat1, active compounds read low 0.0873 | locus YNL209W, strain ssb2, active compounds read low 0.237 | locus YNL322C, strain KRE1 (second series), active compounds read low 0.463 | locus YNR049C, strain mso1, active compounds read low 0.563 | locus YOR001W, strain rrp6, active compounds read low 0.497 | locus YOR070C, strain gyp1, active compounds read low 0.216 | locus YOR080W, strain dia2, active compounds read low 0.381 | locus YOR083W, strain WHI5, active compounds read low 0.318 | locus YOR106W, strain vam3, active compounds read low 0.331 | locus YOR265W, strain rbl2, active compounds read low 0.288 | locus YOR270C, strain vph1, active compounds read low 0.227 | locus YOR290C, strain snf2, active compounds read low 0.61 | locus YPL051W, strain arl3, active compounds read low 0.125 | locus YPL078C, strain atp4, active compounds read low 0.14 | locus YPL106C, strain sse1, active compounds read low 0.359 | locus YPL240C, strain hsp82, active compounds read low 0.412
inactive: locus YLR357W, strain rsc2, active compounds read low 0.891 | locus YNL248C, strain rpa49, active compounds read low 0.944
